This note sets out measurements from PubChem BioAssay AID463173 (ICCB-Longwood Screening Facility, Harvard Medical School, 2010).

Among all 52,000 compounds or so, about 4,300 (8.3%) were called active. The full list was thinned out, with actives kept by preference. Values without a mark were called inactive. Rule as the data show it: active = survival mostly below about 52% (no sharp cut-off); inactive = mostly above about 56%.

The assay relates to DeltatarO mutant. As to the kind of experiment: growth inhibition of S. aureus wild type versus tarO mutant, primary screen, teichoic acid synthesis inhibitors, RN4220, OD600 (AID 463173). Particulars: OD600, 18 h, stronger effect = lower value, screened at 18.75 µg/mL (by protocol).
Turning to `CCCCCCC1CCC(C(=O)NC(C(=O)O)C(C)C)CC1` (centres undefined), the survival was 49%.
For the compound `CC(Oc1ccc(F)cc1)C(=O)N1CCC(c2nc3ccccc3s2)CC1` (centres undefined), the survival is 58%.
`COc1cc(NC(=O)Cn2ccn(-c3cc(C)cc(C)c3)c(=O)c2=O)cc(OC)c1`: the survival was 71%.
In the case of `Cc1ccc(Cl)cc1-n1c(=O)c2sc3ccccc3c2n(CC(=O)NC2CCCC2)c1=O`, the survival was 13% (active).
To `O=S(=O)(c1ccc(Cl)cc1)c1nnn2c1nc(N1CCCCC1)c1sccc12` belongs 52%; to `O=S(=O)(/C=C/c1ccccc1)N1CCOCC1`, 67%.
Consider `Cc1cccc(C(=O)Nc2ccc3nc(SCC(=O)N4CCCC4)sc3c2)c1`, for which the survival is 58%.
Take `COc1ccc(OCC(=O)NCc2ccc3c(c2)CCN3C(=O)c2cccc(C)c2)cc1`: the survival is 82%.
`O=c1[nH]ncc(NCCc2ccccc2)c1Cl`: the survival is 101%.
On to `O=C(CCCN1C(=O)C(c2ccccc2)Oc2cccnc21)Nc1ccccc1C(F)(F)F` (centres undefined), for which the survival was 100%.
For `Cc1ccc(N2CC(NC(=O)c3cccc(Cl)c3)CC2=O)cc1C` (centres undefined), the survival is 75%.
As to `O=C(c1cccs1)N(Cc1cccnc1)c1nc2c(Cl)cccc2s1`, the survival is 82%.
In the case of `CC(=O)Nc1cc(-c2nc3cc(Cl)ccc3o2)ccc1C` it was 51%; in that of `O=C(NCC(c1ccco1)S(=O)(=O)c1ccc(Cl)cc1)c1ccc(C(F)(F)F)cc1` (centres undefined), 17% (active).
`CCCCN1CC(c2nc3ccccc3n2CCCCOc2ccc(C)cc2C)CC1=O` (centres undefined): the survival was 13% (active).
For `CCCCNc1nc2c(S(=O)(=O)c3ccc(C)cc3)nnn2c2ccsc12`, the survival was 114%.
For the compound `COc1cc(CN(C(=O)c2ccc(C)cc2)C2CCS(=O)(=O)C2)cc(OC)c1OC` (centres undefined), the survival is 59%.
Consider `COc1ccc2c(c1)Cc1sc(NC(=O)c3ccccc3Br)nc1-2`, for which the survival was 63%.
As to `CCn1cc(C(=O)N2CCN(c3cc(Cl)ccc3C)CC2)c2cc(OC)c(OC)cc2c1=O`, the survival was 64%.
In the case of `COc1ccc(-c2csc3nc(-c4ccccc4)oc(=O)c23)cc1OC` it was 115%; in that of `Cc1cn2c(=O)cc(COC(=O)c3cccc(NC(=O)c4ccc(C(C)(C)C)cc4)c3)nc2s1`, 103%; in that of `Cc1cc(C)cc(NC(=O)CCCn2c3ccccc3c(=O)c3ccccc32)c1`, 42% (active).
As for `COc1ccc(CCN2C(=O)c3[nH]nc(-c4ccccc4O)c3C2c2ccc(OC)c(OC)c2)cc1` (centres undefined), the survival was 45% (active).
On to `COc1ccc(C(=O)CSc2nc3cc(C(=O)NC4CCCC4)ccc3c(=O)n2CC2CCCO2)cc1` (centres undefined), for which the survival was 95%.
On to `CCc1cccc(NC(=O)C(Cc2ccccc2)NS(=O)(=O)c2ccc3c(c2)c(=O)n(C)c(=O)n3C)c1` (centres undefined), for which the survival was 54%.
In the case of `CCc1cccc(NC(=O)CSc2n[nH]c(-c3ccccc3Cl)n2)c1` it was 66%; in that of `Cn1nnc2c(NCc3c(F)cccc3F)ncnc21`, 80%; in that of `O=C(NCc1ccccc1F)C(=O)NCC(c1cccs1)S(=O)(=O)c1cccs1` (centres undefined), 83%.
In the case of `CCCOc1ccc(C2C(=O)N(C3CCC(C)CC3)CC(=O)N2CCC2=CCCCC2)cc1OC` (centres undefined) it was 80%; in that of `Cc1oc(-c2ccc(C(=O)NCCc3ccc(Cl)cc3)cc2)nc1CSc1ccccc1`, 83%.
As to `Cc1ccc(-c2nc(CS(=O)(=O)CC(=O)NCCc3ccccc3)c(C)o2)cc1`, the survival is 100%.
Regarding `COc1ccc(Cl)cc1NC(=O)c1cnc(SC)nc1-c1ccccc1`, the survival is 49%.
Take `COc1ccc(CCNC(=O)CCCCn2c(=O)c3ccccc3n(Cc3cc(C)ccc3C)c2=O)cc1OC`: the survival is 108%.
As for `COc1ccc(NC(=O)CSc2nc(-c3ccco3)cc(C(F)(F)F)n2)cc1`, the survival was 86%.
In the case of `CCc1ccc(NC(=O)CC2C(=O)N(c3cccc(C)c3)C(=O)N2Cc2cccc(OC)c2)cc1` (centres undefined) it was 92%.
On to `COc1ccccc1/C=C/c1nc(C#N)c(NC2CCCCC2)o1`, for which the survival was 85%.
As for `O=C(Cc1ccc(F)cc1)NCCc1csc2nc(-c3ccc(Cl)cc3)nn12`, the survival is 95%.
For the compound `CCS(=O)(=O)N1CCc2cc(C(=O)Nc3cccc(C(C)=O)c3)ccc21`, the survival is 50%.
In the case of `CCCSc1ncc(Cl)c(C(=O)Nc2sc3c(c2C(=O)NCC)CCCC3)n1` it was 45% (active).
Regarding `COc1ccc(NC(=O)c2cc3nc(-c4ccc(Cl)c(Cl)c4)cc(C(F)(F)F)n3n2)c(OC)c1`, the survival is 47% (active).
Turning to `O=C1N/C(=N/N=C\c2ccco2)SC1Cc1cccc(C(F)(F)F)c1` (centres undefined), the survival was 56%.
In the case of `O=C(Cc1cccs1)NC1CC(=O)N(c2ccccc2)C1` (centres undefined) it was 88%; in that of `COc1ccc(-n2c(SCC(=O)NCc3ccc(C)cc3)nc3n[nH]c(C)c3c2=N)cc1`, 87%; in that of `O=C(Nc1sc2c(c1C(=O)NCc1ccccc1)CCCC2)c1cc(=O)c2ccccc2o1`, 67%.
`CCS(=O)(=O)c1cccc(C(=O)Nc2ccc(-c3nc4ccccc4s3)c(O)c2)c1`: the survival was 85%.
`O=C(CCn1cnc2onc(-c3ccc(F)cc3)c2c1=O)N1CCN(c2ccc(F)cc2)CC1`: the survival is 77%.
Consider `CCOc1ccc(CCNc2nc3c(-c4ccc(C)cc4)nnn3c3ccccc23)cc1OCC`, for which the survival was 88%.
Take `CCCCCOc1ccc(NC(=O)Cn2c(-c3cncs3)nc3ccccc32)cc1`: the survival was 86%.
In the case of `Cc1cc(NC(=O)CC(C)C)no1`, the survival was 69%.
With `Cc1cc(C)cc(NC(=O)c2oc3ccc4c(c3c2C)C(=O)CC(C)(C)O4)c1`, the survival was 89%.
As for `CC(C)COc1ccc(C(=O)N2CCN(CCc3ccccn3)CC2)cc1`, the survival is 63%.
For `CCc1cccc(Nc2c3c(nc4ncnn24)CCC3)c1`, the survival was 95%.
As to `CCN(Cc1ccccc1)Cc1c(O)ccc2oc(C)c(C(=O)Nc3ccc(C)cc3C)c12`, the survival is 33% (active).
For the compound `CCOCN(C(=O)Cn1c(CC(C)C)nc2ccccc21)c1c(C)cccc1CC`, the survival was -12% (active).
For `Cc1cccc(CC(=O)NC2CC(=O)N(c3cccc(F)c3)C2)c1` (centres undefined), the survival was 67%.
Take `O=C(CSc1nc2ccncc2[nH]1)Nc1ccccc1C(F)(F)F`: the survival was 87%.
In the case of `O=C(Nc1noc2ccccc12)c1c(F)cccc1F` it was 87%; in that of `CCOc1ccc(N2CC(NC(=O)c3ccc(S(=O)(=O)N4CCCCC4)cc3)CC2=O)cc1` (centres undefined), 79%; in that of `COc1ccccc1C(=O)NCCn1cc(SCc2ccccc2Cl)c2ccccc21`, 34% (active).
For `CCC(C)NC(=O)c1ccc2c(c1)N(Cc1ccccc1)C(=O)c1ccccc1S2` (centres undefined), the survival is 92%.
With `COCCOC(=O)Cn1nnc2sc(-c3ccccc3)cc2c1=O`, the survival is 65%.
Consider `COc1ccc(-c2cc(C(F)(F)F)nc(NCc3ccccc3)n2)cc1OC`, for which the survival was 42% (active).
As for `CCN1CCN(Cc2c(O)ccc3c(=O)c(Oc4ccccc4Cl)c(C(F)(F)F)oc23)CC1`, the survival is 90%.
Turning to `CC1=C(c2ccc(C)cc2)S(=O)(=O)N(Cc2ccc(C(=O)NCc3ccccc3)cc2)C1=O`, the survival was 81%.
In the case of `CCOc1cc(CNC(=O)c2cc(-c3ccc(Cl)s3)nc3ccccc23)ccc1OC`, the survival was 84%.
In the case of `Cc1ccc(C)c(C(=O)COC(=O)CCCC(=O)Nc2cc(C(F)(F)F)ccc2Cl)c1` it was 25% (active).
As for `Cc1ccccc1C(=O)OCc1cc(=O)n2nc(C(C)C)sc2n1`, the survival was 81%.
Turning to `COc1cc(NS(=O)(=O)c2cc(Br)cc3c2N(C(C)=O)C(C)C3)cc(OC)c1` (centres undefined), the survival is 20% (active).
To `CC(NC(=O)C(=O)Nc1c2c(nn1-c1ccccc1)CSC2)c1ccccc1` (centres undefined) belongs 61%; to `Cc1cccc(C(=O)Nc2sc3c(c2C(=O)NC(C)C)CCCC3)c1`, 46% (active); to `COc1ccc(NC(=O)c2oc3ccc(S(=O)(=O)N4CCC5(CC4)OCCO5)cc3c2C)cc1Cl`, 80%.
Take `CSc1ccc(CCNC(=O)c2ccc(-c3nc(COc4ccccc4)c(C)o3)cc2)cc1`: the survival is 91%.
To `COc1ccc(NC(=O)Cn2c(SCc3cc(C)ccc3C)nc3ccncc32)c(OC)c1OC` belongs 61%.
In the case of `Cc1ccn2c(Nc3c(C)cccc3C)c(-c3ccc(Cl)s3)nc2c1` it was 37% (active).
As to `COc1cccc(Cn2c(SCC(=O)N3CCN(c4ccc(F)cc4)CC3)nc3ccccc32)c1`, the survival was 66%.
For `Cc1cccc(-c2cc(NC(=O)C(C)(C)C)n(-c3ccccc3)n2)c1`, the survival is 99%.
Regarding `CN(C)c1ccc(C(CNS(=O)(=O)c2ccc(Cl)cc2)N2CCOCC2)cc1` (centres undefined), the survival was 37% (active).
In the case of `CCN(CC)CC(=O)Oc1ccc(NC2=NS(=O)(=O)c3ccccc32)cc1` it was 96%; in that of `COC(=O)c1ccc(Cn2c(SCc3cccc(C)c3)nc3ccncc32)cc1`, 83%.
On to `Cc1ccc(C)c(N2CCN(CCCNC(=O)c3cnn(-c4ccccc4Cl)c3C3CCN(C(=O)OC(C)(C)C)CC3)CC2)c1`, for which the survival is 74%.
With `CCOC(=O)CN1C(=O)c2cccnc2Oc2ccccc21`, the survival was 87%.
`Cn1c(=O)c(=O)n(C)c2cc(S(=O)(=O)CCC(=O)Nc3cccc(C(F)(F)F)c3)ccc21`: the survival is 80%.
On to `COc1ccc(OCC(O)Cn2c(C(C)C)nc3ccccc32)cc1` (centres undefined), for which the survival was 88%.
To `Cc1cccc(Cn2nnc3c(=O)[nH]c(C4CCCN(C(=O)c5ccc(C(C)(C)C)cc5)C4)nc32)c1` (centres undefined) belongs 18% (active); to `Cc1c(C(=O)Nc2ccccc2)sc2ncn(CC(=O)N3CCOCC3)c(=O)c12`, 87%.
To `COc1ccc(Cn2ccc3nc(C)c(C(=O)Nc4cccc(SC)c4)cc3c2=O)cc1` belongs 95%; to `CS(=O)(=O)c1ncc(Cl)c(C(=O)Nc2c(C(=O)Nc3ccccc3)oc3ccccc23)n1`, 55%; to `CCN(CCCNC(=O)c1cc2cc3cc(OC)ccc3nc2s1)c1ccccc1`, 53% (active).
For `Cc1cc(C)c2[nH]c(=O)c(CN(Cc3ccco3)C(=S)NCCCN3CCOCC3)cc2c1`, the survival was 78%.
In the case of `CCc1ccc(S(=O)(=O)c2cn(Cc3ccccc3F)c3cc(OC)c(OC)cc3c2=O)cc1` it was 70%; in that of `Cc1cccc(NC(=O)Cn2cc(C(=O)c3ccco3)c3ccccc32)c1C`, 55%; in that of `O=c1c2ccccc2nc(-c2ccc(Cl)cc2)n1CCCCOc1ccc(F)cc1`, 45% (active).
As for `Cc1ccc(C(c2nnnn2Cc2ccccc2)N2CCC(C)CC2)cc1` (centres undefined), the survival is 70%.
`CC(C)c1ccc(-c2noc(C3CCCN(C(=O)Cc4cccs4)C3)n2)cc1` (centres undefined): the survival is 40% (active).
